Assay outcomes from PubChem BioAssay.
Rows were chosen to be rich in hits. Some 10% of all compounds tested hit in one or more screens of this group.
BAZ2B inh: qHTS Assay for Inhibitors of BAZ2B; Bromodomain adjacent to zinc finger domain protein 2B (Homo sapiens), Q9UIF8; AlphaScreen BAZ2B-H3K14Ac peptide displacement; Potency, µM (doses to about 114 µM), without a hit: at the top dose activity change, negative = inhibition, actives largely listed as inhibitors; actives 4.4% (n = 360,000); also: potency is read from the fitted curve at half-maximal effect; % is scaled to controls: 0 for no effect and ±100 for the full control effect; nearly all actives have a fitted effect of over 60% in size
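Protein-peptide AlphaScreen: BAZ2B 50 nM, b-H3K14Ac 50 nM, 1x PBS pH 7.4 + 0.01% Tween-20. Preincubation 30 min RT; cpd 30 min RT (top 110 uM); beads 20 min RT, light-protected.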
Six1-Eya2 blk: qHTS Assay for Inhibitors of the Six1/Eya2 Interaction. Homeobox protein SIX1 (Homo sapiens) + Protein phosphatase EYA2 (Homo sapiens), …. AlphaScreen GST-Six1/His-Eya2 binding, biochemical; hits give low values. activity change, % (no concentration beside the values). actives 0.56% (n = 360,000). AID 651725, 2012; in the data active = activity change below about -65%; inconclusive = mostly about -30% to -63%; also: % is scaled to controls: 0 for no effect and ±100 for the full control effect
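Homogeneous AlphaScreen proximity assay pairing GST-Six1 with His-tagged Eya2 (added as 5X mix: 250 nM and 500 nM) in 50 mM Tris pH 8.0, 300 mM NaCl, 1 mM TCEP. Glutathione donor and nickel acceptor beads; 1 h, 37 °C, dark.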
CtBP-E1A inh: qHTS Assay for Inhibitors of the CtBP/E1A Interaction | AID 651724, 2012 | AlphaScreen GST-E1A/His-CtBP binding, 1536-well; hits give low values | activity change, % (test concentration not listed) | actives 0.49% (n = 340,000); in the data active = activity change below about -65%; inconclusive = mostly about -30% to -63%; also: % is scaled to controls: 0 for no effect and ±100 for the full control effect
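Protein mix (5X: 125 nM each GST-E1A, His-CtBP) was incubated with pinned compound 2 h at 37 deg C in dark, in 50 mM Tris pH 8.0 buffer with 300 mM NaCl. Glutathione donor and nickel acceptor beads followed; AlphaScreen signal read after 1 h.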
JMJD2A Tudor: qHTS Assay for Inhibitors of JMJD2A-Tudor Domain. AlphaScreen JMJD2A-Tudor / H3K4me3 peptide binding. actives 4.4% (n = 390,000). Potency, µM (doses to about 114 µM), without a hit: top-dose activity change, negative = inhibition, actives largely listed as inhibitors. Lysine-specific demethylase 4A (Homo sapiens), O75164. AID 504339, 2011; also: potency is read from the fitted curve at half-maximal effect; % is scaled to controls: 0 for no effect and ±100 for the full control effect; nearly all actives have a fitted effect of over 50% in size
Target sequence (O75164 whole entry, looked up, the tested form may be a part): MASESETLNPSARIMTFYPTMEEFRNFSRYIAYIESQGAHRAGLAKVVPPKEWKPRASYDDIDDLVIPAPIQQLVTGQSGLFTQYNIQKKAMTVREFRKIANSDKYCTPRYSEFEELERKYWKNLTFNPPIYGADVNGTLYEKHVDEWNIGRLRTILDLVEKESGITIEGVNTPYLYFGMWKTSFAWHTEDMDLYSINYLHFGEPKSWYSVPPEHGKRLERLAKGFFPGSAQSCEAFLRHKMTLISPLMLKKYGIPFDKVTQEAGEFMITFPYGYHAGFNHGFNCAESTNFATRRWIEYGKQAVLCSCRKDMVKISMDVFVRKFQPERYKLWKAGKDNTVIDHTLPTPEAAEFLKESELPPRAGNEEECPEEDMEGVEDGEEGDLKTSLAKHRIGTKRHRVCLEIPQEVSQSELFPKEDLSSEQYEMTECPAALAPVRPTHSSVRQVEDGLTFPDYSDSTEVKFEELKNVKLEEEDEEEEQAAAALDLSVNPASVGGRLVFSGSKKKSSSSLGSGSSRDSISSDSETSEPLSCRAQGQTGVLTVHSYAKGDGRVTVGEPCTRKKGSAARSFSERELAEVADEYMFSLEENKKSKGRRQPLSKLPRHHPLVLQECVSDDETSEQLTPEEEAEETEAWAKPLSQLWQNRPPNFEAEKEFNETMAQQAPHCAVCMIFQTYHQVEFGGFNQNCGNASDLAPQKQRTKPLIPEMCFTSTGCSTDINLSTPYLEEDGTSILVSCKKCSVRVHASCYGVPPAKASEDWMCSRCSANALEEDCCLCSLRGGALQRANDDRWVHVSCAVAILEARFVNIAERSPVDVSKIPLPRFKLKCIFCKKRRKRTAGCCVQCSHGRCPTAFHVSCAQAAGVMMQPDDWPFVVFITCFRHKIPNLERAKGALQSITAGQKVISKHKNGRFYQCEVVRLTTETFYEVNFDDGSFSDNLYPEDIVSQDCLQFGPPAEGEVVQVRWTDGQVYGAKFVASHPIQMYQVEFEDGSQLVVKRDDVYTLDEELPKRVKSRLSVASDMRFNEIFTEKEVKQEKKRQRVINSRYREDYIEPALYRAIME
G9a block: qHTS Assay for Inhibitors of Histone Lysine Methyltransferase G9a. actives 8.8% (n = 350,000). G9a H3K9 monomethylation, AlphaScreen, 2 h. AID 504332, 2011. Potency, µM (series often up to 102 µM), for inactives: at the top dose activity, negative = inhibition, most hits filed as inhibitors; also: potency is read from the fitted curve at half-maximal effect; % is scaled to controls: 0 for no effect and ±100 for the full control effect; nearly all actives have a fitted effect of over 75% in size
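Quantitative HTS format: methyltransferase activity on a biotin-tagged H3K9 peptide is measured by AlphaScreen, using a rabbit anti-monomethyl-H3K9 antibody with streptavidin donor and anti-IgG acceptor beads. Final levels are 20 nM enzyme, 500 nM peptide, 20 uM SAM; 2 h RT.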
HP1b chromo inh: HTS for Inhibitors of HP1-beta Chromodomain Interactions with Methylated Histone Tails; actives 0.56% (n = 390,000); Chromobox protein homolog 1 (Homo sapiens), P83916; AlphaScreen HP1-beta / biotin-H3K9me3 peptide binding; Potency, µM (highest dose often 114 µM), for inactives: at the top dose activity change, negative = inhibition, hits mostly inhibitors; also: potency is read from the fitted curve at half-maximal effect; nearly all actives have a fitted effect of over 70% in size
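HP1-beta protein (50 nM final) preincubated 30 min at room temperature with biotinylated H3(1-18)K9me3 peptide (50 nM) in PBS pH 7.4, 0.01% Tween-20, then compound added for 30 min. AlphaScreen streptavidin donor/nickel chelate acceptor beads (10 ug/mL final), 30 min dark, luminescence read.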
Starred values were filed as active, the others as inactive; ? = inconclusive; . = not tested or not shown; ! = a repeat was not active; [ ] = another dose, or the depositor's remark. Unless noted, calls follow the shape of the dose curve; as a rule, active = well fitted inhibition curve with a large enough effect; inconclusive = small, poorly fitted or top-dose-only effect; inactive = no such curve, though single readings can be large or run the other way.

SMILES | BAZ2B inh | Six1-Eya2 blk | CtBP-E1A inh | JMJD2A Tudor | G9a block | HP1b chromo inh
CCOC(=O)C1=C(c2ccccc2)NC(SCC(=O)Nc2ccc(C)cc2)=C(C#N)C1c1ccco1 (centres undefined) | -2% | -10 | -1 | -23% | -6%[59 µM] | 25%
CCc1ccc(C(=O)c2cn(CC(=O)Nc3cccc(OC)c3)c3cc4c(cc3c2=O)OCO4)cc1 | -1% | . | . | -21% | -1%[59 µM] | 36%
Cc1ccc(C(=O)NCC(c2ccc(F)cc2)N2CCOCC2)s1 (centres undefined) | . | -7 | 0 | -6% | . | 23%
N/C(=N\OC(=O)COc1ccccc1)c1ccccn1 | -19% | 3 | . | -1% | 11µM* | 25%
CCC1CCCCN1C(=O)CSc1nc2c(cnn2-c2ccc(C)cc2)c(=O)[nH]1 (centres undefined) | 2% | 2 | 6 | -13% | 56µM* | 27%
Cc1ccc(S(=O)(=O)/N=C2/NC(=O)/C(=C\c3cc(Br)cc(Br)c3O)S2)cc1 | 32µM* | -29 | ? | 50µM* | 32µM* | ?
COc1ccc(CCn2c3c(c(=O)[nH]c2=S)CN(C)CN3)cc1OC | . | . | . | -17% | . | 20%
COc1ccc(-n2c(C)cc(/C=C3\SC(=O)NC3=O)c2C)cc1 | -23% | 8 | 0 | ? | 22µM* | 21%
CCN(CC)c1ccc(NC(=O)c2cc(S(=O)(=O)N3CCc4ccccc43)cn2C)c(C)c1 | 2% | . | . | -8% | -17%[59 µM] | 48%
COc1ccc(CNC(=O)c2cc3sccc3n2C)cc1 | -35% | . | . | -4% | -11%[59 µM] | 0%
CCN(CC)S(=O)(=O)c1cccc(NC(=O)CCNC(=O)NC23CC4CC(CC(C4)C2)C3)c1 | -32% | -7 | 1 | -27% | 50µM* | 8%
COc1ccc2c(c1)OCC(Cc1ccc(OC)c(OC(C)=O)c1)C2=O (centres undefined) | . | . | . | . | -29%[2.33 µM] | .
Cc1cccc(Oc2ccccc2NC(=O)CSCC(=O)Nc2cc(C)on2)c1 | -32% | 0 | 3 | -8% | 10µM* | 9%
COc1ccc(NC(=O)c2c(NCc3cccs3)sc3c2CCCC3)c(OC)c1 | ? | . | . | ? | ? | -4%
CCOC(=O)N/N=C/c1cc(C)n(-c2ccccc2)c1C | -29% | -1 | . | -31% | ? | 5%
CCCOC(=O)C1[C@H]2C(=O)N(Cc3ccco3)C[C@]23C=C[C@H]1O3 (some centres undefined) | 10% | 3 | 2 | -18% | 50µM* | 38%
COc1ccc(-c2ccc(=O)n(CC(=O)Nc3ccc(N(C)C)cc3)n2)cc1 | 32µM* | . | . | 56µM* | 5µM* | ?
O=C(NC(=O)c1csnn1)Nc1ccccc1Cl | -20% | 1 | 0 | -16% | 89µM* | 27%
Cc1ccccc1OCc1nnc(SCC(=O)NC2CCCCC2)o1 | 9% | 4 | -4 | -11% | 50µM* | ?
Cc1ccc(C(C)n2cc(C(=O)NCc3ccccn3)nn2)cc1 (centres undefined) | -16% | 3 | -10 | -12%[11.4 µM] | -7% | 66%
CC(/C=N\N1CCN(c2ccc(Cl)cc2)CC1)=C\c1ccccc1 | 5% | 5 | -1 | -31% | -48% | 32%
C=CC[n+]1ccc(/C=C2\C=Cc3cc(C)ccc3N2CC)c2ccccc21 | 14µM* | -73* | -21 | 20µM* | 14µM* | ?
CCn1cc(C=O)c2cc(S(=O)(=O)N3CCOCC3)ccc21 | 3% | 5 | -6 | -2% | -11% | 11%
COC(=O)c1ccc(NC(=O)CCS(=O)(=O)c2ccc(Br)cc2)cc1 | 56µM*! | -13 | -1 | -28% | 56µM*! | -21%
COc1ccc(C2Nc3ccc(Cl)cc3C(=O)N2Cc2ccccc2)cc1COc1ccc(NC(C)=O)cc1 (centres undefined) | . | . | . | 56µM* | . | .
SMILES | BAZ2B inh | Six1-Eya2 blk | CtBP-E1A inh | JMJD2A Tudor | G9a block | HP1b chromo inh
Oc1ccccc1-c1nnc(COc2ccc(Cl)cc2Cl)o1 | 4% | 2 | 0 | 40µM* | ? | 7%
CCSc1nnc(-c2cccc(S(=O)(=O)N(C)C)c2)n1-c1cc(OC)ccc1OC | 13% | -2 | -4 | -13% | ? | 29%
COc1ccc(OC)c(NC2=C(c3ccccc3)C(=O)c3ccccc32)c1 | 5.6µM* | . | . | 13µM* | 11µM* | 13µM*
O=C(CN1C(=O)/C(=C/c2ccc(C(F)(F)F)cc2)Sc2ccccc21)NCCCN1CCOCC1 | -29% | -2 | 0 | -19% | -7%[59 µM] | 22%
Cc1ccc(NC(=O)c2ccc(OC(F)F)cc2)cc1S(=O)(=O)N(C)C | 1% | -10 | -4 | -18% | 22%[59 µM] | 44%
Cc1ccc(N2CC(C(=O)Nc3nnc(SCCC4OCCO4)s3)CC2=O)cc1 (centres undefined) | -9% | -5 | -3 | -10% | 13µM* | 31%
O=C(N1CCOCC1)N1[C@H](COCc2ccccc2)C=CS1(=O)=O | . | 14 | -10 | . | . | .
Fc1ccccc1CN1CCCCCCC1 | 50µM* | 2 | 5 | 4µM* | -50%[12.7 µM] | ?
CNC(=S)N/N=C/c1cc(Br)cc(Br)c1O | 3.2µM* | -90* | -97* | 32µM* | -7% | ?
CCS(=O)(=O)N1CCN(C(=O)c2ccccc2[N+](=O)[O-])CC1 | -8% | 13 | . | -1%[11.4 µM] | ? | 43%
O=C(O)CN1C(=O)S/C(=C\c2cccnc2)C1=O | 50µM* | 4 | . | -18% | . | 6%[57 µM]
CCCCCC(=O)NNC(=S)NC(C)=O | 11% | -2 | -9 | 45µM* | 18µM* | -1%
CC(=O)Nc1ccc(NC(=O)C2Cc3ccccc3N2C(=O)c2ccccc2)cc1 (centres undefined) | -3% | . | . | -11% | 4%[59 µM] | 13%
CC(C)C[C@@H](CNCC(=O)[C@H](CC(C)C)NC(=O)c1[nH]cnc1C(=O)N[C@@H](C)CN)NC(=O)c1nc[nH]c1C(=O)N[C@@H](C)C(=O)O | . | -1 | 4 | -3% | . | 29%
